Results published in PubChem BioAssay (NCATS).
Records with an inconclusive call do not appear. The source made the active and inactive calls. Unless noted, calls come from the whole dose curve; as a rule, active = well fitted curve in the direction sought with a large enough effect; inconclusive = small, poorly fitted or top-dose-only effect, or another doubt; inactive = no such curve, though single readings can be large; an effect the other way counts as inactive or inconclusive.

Assays:
[1] = tested on: Zika virus NS2B-NS3 protease (unlinked complex); experiment: Primary screen GU Rhodamine qHTS for Zika virus inhibitors: Unlinked NS2B-NS3 protease assay (AID 1347159); note: nearly all actives have a fitted effect of over 60% in size; note: potency is the fitted concentration of half-maximal effect; for activity change, negative = inhibition: % is set by controls: 0 for no effect and ±100 for the full control effect
In short: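 Percent inhibition derives from the 15-min fluorescence change (ex 480, em 540 nm), normalized to no-enzyme and no-inhibitor wells. Reactions contained 25 nM NS2B-NS3 complex and 1.5 microM substrate in 10 mM Tris-HCl pH 8.0.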

[2] = Primary qHTS for inhibitors of nuclear receptor binding SET domain protein 2 (NSD2) in an isogenic RCH-ACV NSD2 p.E1099K mutant (9B) (AID 1645876); note: nearly all actives have a fitted effect of over 70% in size; note: potency is the fitted concentration of half-maximal effect
[3] = Primary qHTS for inhibitors of nuclear receptor binding SET domain protein 2 (NSD2) in an RCH-ACV wild type WT cells (2C) (AID 1645877); note: nearly all actives have a fitted effect of over 70% in size; note: potency is the fitted concentration of half-maximal effect
HEK293 = experiment: Cytotoxic Profiling of Annotated Libraries Using Quantitative High-Throughput Screening (AID 1296008); details: Five cell lines viability, CellTiter-Glo ATP luminescence, 48-72 h; max response: stronger effect = lower value; note: nearly all actives have a fitted effect of over 60% in size; note: potency is the fitted concentration of half-maximal effect; for max response: % is set by controls: 0 for no effect and ±100 for the full control effect
In short: (§1)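 Cytotoxicity was measured as CellTiter-Glo ATP luminescence, read after 10 min at room temperature. Compound treatment of the cells lasted 48 or 72 hr at 37 degrees Celsius in a qHTS format.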

[4] = P-glycoprotein substrates identified in KB-8-5-11 adenocarcinoma cell line, qHTS therapeutic library screen (AID 1346987); note: nearly all actives have a fitted effect of over 65% in size; note: potency is the fitted concentration of half-maximal effect
In short: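 Steps: plate 500 KB-8-5-11 cells/well in DMEM + 10% FCS (colchicine removed); pin compounds in dose-response; incubate 72 h, 37 degree C, 5% CO2; add CellTiter-Glo, 5 min; read luminescence.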

NIH3T3 [5] = experiment: Cytotoxic Profiling of Annotated Libraries Using Quantitative High-Throughput Screening (AID 1296008); details: Five cell lines viability, CellTiter-Glo ATP luminescence, 48-72 h; max response: stronger effect = lower value; note: nearly all actives have a fitted effect of over 60% in size; note: potency is the fitted concentration of half-maximal effect; for max response: % is set by controls: 0 for no effect and ±100 for the full control effect
In short: as §1

HeLa = experiment: Primary qHTS to identify gynecologic anti-cancer compounds using libraries of approved drugs and bioactive compounds (AID 1345084); details: Gynecologic cancer cell panel viability, ATPlite luminescence, 48 h; series mostly up to 57.5 µM; note: nearly all actives have a fitted effect of over 55% in size; note: potency is the fitted concentration of half-maximal effect
In short: (§2)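 Cells, 1,000 per well, plated 16 h, then exposed 48 h at 37 C to compounds. Viability by ATPlite luminescence after 15 min at room temperature.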

[6] = qHTS drug screen for cell cycle checkpoint inhibitors in PARPi-resistant BRCA-mutant ovarian cancer cell lines. (AID 1963452; calls by dose curve); details: PEO1/OlaR viability, CellTiter-Glo luminescence, 96 h, stronger effect = lower value
In short: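 PEO1, PEO4 and PEO1/OlaR ovarian cancer cells, 600 per well, exposed 96 h at 37C to a dilution series. Viability read by CellTiter-Glo luminescence, normalized to DMSO and empty wells; activity summarized as Z-AUC.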

HaCat [7] = experiment: Cytotoxic Profiling of Annotated Libraries Using Quantitative High-Throughput Screening (AID 1296008); details: Five cell lines viability, CellTiter-Glo ATP luminescence, 48-72 h; max response: stronger effect = lower value; note: nearly all actives have a fitted effect of over 60% in size; note: potency is the fitted concentration of half-maximal effect; for max response: % is set by controls: 0 for no effect and ±100 for the full control effect
In short: as §1

CRL-7250 = normal cell line; experiment: qHTS assay to identify novel small-molecules to repurpose for Merkel cell carcinoma treatment (AID 1296009); details: MCC and control cell lines, CellTiter-Glo viability, 72 h; series mostly up to 92 µM; note: nearly all actives have a fitted effect of over 60% in size
In short: (§3)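 72 hr, 37 degree celsius; NPC 8-pt / MIPE 11-pt dose response; compound pinned in DMSO; CellTiter-Glo, 10 min RT, luminescence; normalized to no-cell and DMSO controls.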

SKOV3 = experiment: Primary qHTS to identify gynecologic anti-cancer compounds using libraries of approved drugs and bioactive compounds (AID 1345084); details: Gynecologic cancer cell panel viability, ATPlite luminescence, 48 h; series mostly up to 57.5 µM; note: nearly all actives have a fitted effect of over 55% in size; note: potency is the fitted concentration of half-maximal effect
In short: as §2

[8] = biological target: Cytochrome P450 2D6 (Homo sapiens) (UniProt P10635); experiment: Cytochrome P450 family 2 subfamily D member 6 (CYP2D6) small molecule antagonists: luciferase biochemical (cell-free) qHTS assay (AID 1645840; active = well fitted curve in the direction sought with a large enough effect in the repeat runs; an effect the other way counts as inactive or inconclusive; note: nearly all actives have a fitted effect of over 55% in size; note: potency is the fitted concentration of half-maximal effect)
In short: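 P450-Glo luminescent screen: recombinant CYP2D6 enzyme–proluciferin substrate mix preincubated with compound 10 min at room temperature, then NADPH regeneration added for 1 h at room temperature. Detection reagent added for 20 min; luciferin light read as relative luminescence units.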

[9] = biological target: Cytochrome P450 2C9 (Homo sapiens) (UniProt P11712); experiment: Cytochrome P450 family 2 subfamily C member 9 (CYP2C9) small molecule antagonists: luciferase biochemical (cell-free) qHTS assay (AID 1645842; active = well fitted curve in the direction sought with a large enough effect in the repeat runs; an effect the other way counts as inactive or inconclusive; note: nearly all actives have a fitted effect of over 55% in size; note: potency is the fitted concentration of half-maximal effect)
In short: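 Luminescence, after 20 min with luciferin detection reagent, reflected CYP2C9 turnover during a 1 h NADPH-driven reaction at 37C. Enzyme-substrate mix contained 0.4% bovine serum albumin and was preincubated with compound 10 min at room temperature.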

[10] = biological target: Catechol O-methyltransferase (Homo sapiens) (UniProt P21964); experiment: Confirmatory Screen for Target Class Profiling of Small Molecule Inhibitors of Methyltransferases (AID 1745852); details: MTase-Glo luminescence, SAH detection, recombinant enzyme; measured here: COMT max response; stronger effect = lower value
[11] = biological target: Guanidinoacetate N-methyltransferase (Homo sapiens) (UniProt Q14353); experiment: as above; details: activity change, negative = inhibition: at 57.3 µM (top of the series) unless noted
[12] = biological target: Nicotinamide N-methyltransferase (Homo sapiens) (UniProt P40261); experiment: as above; details: MTase-Glo luminescence, SAH detection, recombinant enzyme; measured here: NNMT max response; stronger effect = lower value
[13] = biological target: Phenylethanolamine N-methyltransferase (Homo sapiens) (UniProt P11086); experiment: as above; details: MTase-Glo luminescence, SAH detection, recombinant enzyme; measured here: PNMT max response; stronger effect = lower value
NIH3T3 [14] = experiment: qHTS assay to identify novel small-molecules to repurpose for Merkel cell carcinoma treatment (AID 1296009); details: MCC and control cell lines, CellTiter-Glo viability, 72 h; at 44.8 µM (top of the series) unless noted; note: nearly all actives have a fitted effect of over 60% in size
In short: as §3

HACAT [15] = experiment: as above; details: MCC and control cell lines, CellTiter-Glo viability, 72 h; at 44.8 µM (top of the series) unless noted
In short: as §3

Chain of Cytochrome P450 2D6 (Homo sapiens) (P10635 whole entry, looked up): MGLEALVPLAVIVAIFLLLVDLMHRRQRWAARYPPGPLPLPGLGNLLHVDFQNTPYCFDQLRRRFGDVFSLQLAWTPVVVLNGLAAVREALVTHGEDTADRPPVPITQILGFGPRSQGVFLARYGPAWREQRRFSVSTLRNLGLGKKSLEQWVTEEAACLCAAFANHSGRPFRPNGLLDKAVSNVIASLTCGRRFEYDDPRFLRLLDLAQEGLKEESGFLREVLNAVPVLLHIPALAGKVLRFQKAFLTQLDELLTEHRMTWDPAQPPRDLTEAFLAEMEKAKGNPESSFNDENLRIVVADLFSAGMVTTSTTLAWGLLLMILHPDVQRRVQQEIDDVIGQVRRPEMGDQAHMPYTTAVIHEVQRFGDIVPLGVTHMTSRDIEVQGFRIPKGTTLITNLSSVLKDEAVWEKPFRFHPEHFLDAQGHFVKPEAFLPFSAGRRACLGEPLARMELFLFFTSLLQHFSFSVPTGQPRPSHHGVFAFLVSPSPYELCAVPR
Chain of Cytochrome P450 2C9 (Homo sapiens) (P11712 whole entry, looked up): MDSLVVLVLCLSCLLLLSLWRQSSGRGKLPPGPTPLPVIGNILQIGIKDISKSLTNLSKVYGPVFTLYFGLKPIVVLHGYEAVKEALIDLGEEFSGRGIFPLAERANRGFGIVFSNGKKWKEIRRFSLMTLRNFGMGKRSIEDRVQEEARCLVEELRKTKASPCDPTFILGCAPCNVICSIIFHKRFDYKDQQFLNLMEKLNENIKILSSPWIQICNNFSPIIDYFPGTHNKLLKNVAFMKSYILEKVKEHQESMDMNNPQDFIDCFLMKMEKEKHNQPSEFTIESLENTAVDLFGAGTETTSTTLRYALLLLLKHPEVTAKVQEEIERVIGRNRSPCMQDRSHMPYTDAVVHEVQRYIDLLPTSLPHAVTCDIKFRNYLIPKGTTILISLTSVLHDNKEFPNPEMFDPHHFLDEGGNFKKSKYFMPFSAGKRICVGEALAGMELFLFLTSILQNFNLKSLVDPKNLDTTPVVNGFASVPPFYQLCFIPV
Chain of Catechol O-methyltransferase (Homo sapiens) (P21964 whole entry, looked up): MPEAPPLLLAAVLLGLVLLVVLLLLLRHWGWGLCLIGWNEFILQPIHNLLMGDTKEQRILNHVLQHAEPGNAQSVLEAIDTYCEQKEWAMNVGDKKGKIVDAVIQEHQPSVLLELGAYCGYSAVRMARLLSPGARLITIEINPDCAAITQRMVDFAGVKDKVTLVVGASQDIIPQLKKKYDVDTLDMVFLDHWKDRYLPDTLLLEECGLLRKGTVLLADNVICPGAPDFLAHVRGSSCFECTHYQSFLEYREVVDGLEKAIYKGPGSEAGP
Chain of Phenylethanolamine N-methyltransferase (Homo sapiens) (P11086 whole entry, looked up): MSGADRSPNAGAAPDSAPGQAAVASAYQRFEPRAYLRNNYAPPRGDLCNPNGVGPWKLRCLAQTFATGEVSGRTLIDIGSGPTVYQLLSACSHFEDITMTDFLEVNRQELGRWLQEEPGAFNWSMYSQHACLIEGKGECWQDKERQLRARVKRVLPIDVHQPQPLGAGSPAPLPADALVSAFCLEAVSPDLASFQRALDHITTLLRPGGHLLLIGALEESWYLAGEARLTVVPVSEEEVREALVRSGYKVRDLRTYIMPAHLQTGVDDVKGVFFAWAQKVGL
Chain of Nicotinamide N-methyltransferase (Homo sapiens) (P40261 whole entry, looked up): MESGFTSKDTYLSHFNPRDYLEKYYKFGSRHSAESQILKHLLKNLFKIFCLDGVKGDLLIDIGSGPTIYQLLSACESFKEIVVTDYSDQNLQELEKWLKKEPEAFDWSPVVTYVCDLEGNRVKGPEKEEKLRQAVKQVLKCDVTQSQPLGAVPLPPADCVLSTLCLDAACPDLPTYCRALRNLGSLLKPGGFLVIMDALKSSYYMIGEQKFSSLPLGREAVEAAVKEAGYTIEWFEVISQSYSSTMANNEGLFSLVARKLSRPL

CC1=CC(=O)[C@@H](O)[C@@]2(C)C1C[C@H]1OC(=O)[C@H](O)[C@@]3(O)[C@@H](C)[C@@H](O)[C@H](O)C2[C@@]13C (some centres not stated)
inactive: Potency [1]
active: Potency [2] 1.27 µM | Potency [3] 1.01 µM | Potency (HEK293) 2.02 µM

C=C(C)C(=O)O[C@H]1[C@@H]2[C@H](C)C(=O)O[C@@H]2C[C@@H](C)[C@@H]2C=CC(=O)[C@]21C
inactive: Potency [1] | Potency (HeLa)
active: Potency [4] 3.6 µM | Potency [2] 2.01 µM | Potency [3] 1.79 µM | Potency (HEK293) 3.6 µM | Potency (NIH3T3 [5]) 8.05 µM

COc1cc(C(=O)N2CC[C@@H](O)[C@@H](N)C2)cc2nc(-c3cc4ccccc4n3CC3CC3)n(C)c12
inactive: Z-AUC [6] 0.124
1.05: Z-AUC ([6]; measured here: PEO1 parental Z-AUC)
0.456: Z-AUC ([6]; measured here: PEO4 Z-AUC)
active: Potency [2] 20.9 µM | Potency [3] 18.6 µM | Potency (HEK293) 14.8 µM

CN1C(=O)N(c2ccc(C#N)c(C(F)(F)F)c2)C(=O)[C@@]1(CO)c1ccccc1
inactive: Potency [4] | Potency [1] | Potency [3] | max response (HaCat [7]) 0.274% | max response (NIH3T3 [5]) 4.41% | Potency (CRL-7250) | Potency (SKOV3)

C[C@]12CC[C@H](O)C[C@@]1(O)CC[C@@H]1[C@@H]2CC[C@]2(C)[C@@H](c3ccc(=O)oc3)CC[C@]12O
inactive: max response (NIH3T3 [5]) -7.45% | Potency (HeLa) | Potency (SKOV3)
active: Potency [4] 0.0184 µM | Potency (HEK293) 0.0517 µM

CN=C(NS(=O)(=O)c1ccc(Cl)cc1)N1C[C@H](c2ccccc2)C(c2ccc(Cl)cc2)=N1
inactive: Potency [1] | Potency [8] | Potency [9] | max response (HaCat [7]) -7.89% | max response (NIH3T3 [5]) 4.13% | Potency (CRL-7250) | Potency (HeLa) | Potency (SKOV3)

c1ccc([C@@H]2C[C@H]2NC2CCNCC2)cc1
inactive: Potency [4] | Potency [1] | Potency [2] | max response (HEK293) -16.2% | Potency (SKOV3)
active: Potency [8] 10.7 µM

CCCCCCC1C(=O)O[C@H](C)[C@H](NC(=O)c2cccc(NC=O)c2O)C(=O)O[C@@H](C)[C@@H]1OC(=O)CC(C)C (some centres not stated)
active: Potency [1] 6.31 µM | Potency [2] 0.0115 µM | Potency (HEK293) 0.164 µM | Potency (SKOV3) 0.794 µM

CC(C)[C@H]1OC(=O)[C@H](Cc2ccccc2)N(C)C(=O)[C@@H](C(C)C)OC(=O)[C@H](Cc2ccccc2)N(C)C(=O)[C@@H](C(C)C)OC(=O)[C@H](Cc2ccccc2)N(C)C1=O
active: Potency [4] 4.85 µM | Potency [2] 6.82 µM | Potency [3] 4.83 µM | Potency (HEK293) 6.11 µM

CN1C(=O)[C@@H](Cc2c[nH]c3ccccc23)N=C(c2ccccc2F)c2ccccc21
active: Potency [8] 9.52 µM | Potency [9] 6.74 µM
inactive: Potency [1] | max response (HaCat [7]) -23.4% | max response (NIH3T3 [5]) -3.73% | Potency (CRL-7250) | Potency (SKOV3)

COC1CCCC(C)OC(=O)Cc2cc(O)cc(O)c2C(=O)C1 (configuration not stated)
active: Potency [4] 4.04 µM | Potency [2] 2.84 µM | Potency [3] 3.19 µM | Potency (HEK293) 3.6 µM

CC1=CC2OC3CC(O)[C@](C)([C@@]2(C)C(O)C1=O)[C@]31CO1 (some centres not stated)
inactive: Potency [1]
active: Potency [4] 5.17 µM | Potency [2] 5.15 µM | Potency (HEK293) 5.17 µM | Potency (NIH3T3 [5]) 4.11 µM

C#C[C@]1(O)CC[C@H]2[C@@H]3CC[C@H]4Cc5nc6nc7ccccc7n6cc5C[C@]4(C)[C@H]3CC[C@@]21C
active: Potency [4] 20.6 µM | Potency [2] 12.9 µM | Potency [3] 11.5 µM | Potency (HEK293) 14.6 µM
-13.5%: activity [10]
-21%: activity [12]
-31.4%: activity [13]
-2.81%: activity change, negative = inhibition [11]
inactive: Potency [1]

CN(C)[C@@H]1C(=O)C(C(N)=O)=C(O)[C@@]2(O)C(=O)C3=C(O)c4c(O)ccc(Cl)c4[C@@](C)(O)C3C[C@@H]12 (some centres not stated)
inactive: Potency [4] | Potency [1] | Potency [2] | Potency [3] | max response (HEK293) 0.697% | outcome (NIH3T3 [5]) | outcome (NIH3T3 [14]) | Potency (HeLa) | Potency (SKOV3)

COC1CC(O[C@H]2CC[C@@]3(C)C(CCC4C3CC[C@]3(C)C(C5=CC(=O)OC5)CCC43O)C2)OC(C)C1OC1OC(COC2OC(CO)C(O)C(O)C2O)C(O)C(O)C1O (some centres not stated)
active: Potency [4] 1.74 µM | Potency [2] 0.975 µM | Potency [3] 1.73 µM | Potency (HEK293) 1.74 µM | Potency (HeLa) 2.82 µM | Potency (SKOV3) 3.16 µM
inactive: Potency [1] | max response (NIH3T3 [5]) 2.72%

C=C(C)[C@@]12O[C@@H]1[C@@]1(C)C(=CC2=O)CC[C@@H](OC(C)=O)[C@@H]1C
active: Potency [4] 5.17 µM | Potency [2] 4.59 µM | Potency [3] 3.25 µM | Potency (HEK293) 3.26 µM | Potency (NIH3T3 [5]) 3.66 µM | Potency (SKOV3) 3.16 µM

CC(C)[C@H](NC(=O)c1nn(Cc2ccc(F)cc2)c2ccccc12)C(N)=O
active: Potency [8] 16.9 µM | Potency [9] 6.74 µM
inactive: Potency [4] | Potency [1] | Potency [2] | Potency [3] | max response (HEK293) -11.8% | max response (NIH3T3 [5]) -27.5% | Potency (HeLa) | Potency (SKOV3)

C[C@@H]1O[C@@H](OC2CCC3(C=O)C(CCC4C3CCC3(C)C(C5=CC(=O)OC5)C(O)CC43O)C2)[C@H](O)[C@H](O)[C@H]1O[C@@H]1O[C@H](CO)[C@@H](O)[C@H](O)[C@H]1O (some centres not stated)
active: Potency [4] 6.11 µM | Potency [2] 2.42 µM | Potency (HEK293) 3.85 µM | Potency (SKOV3) 11.2 µM
inactive: max response (NIH3T3 [5]) 4.35%

CN(Cc1cccc(-c2ccncc2)c1)C(=O)Oc1ccc(-c2ccc(C(N)=O)cc2)cc1
inactive: Potency [1] | Potency [9] | outcome (HaCat [7]) | max response (NIH3T3 [5]) 2.66% | Potency (CRL-7250) | outcome (HACAT [15]) | Potency (HeLa) | Potency (SKOV3)

CC[C@H](O)[C@@H](C)[C@H]1O[C@@H]1C[C@H](C)/C=C/C=C(\C)[C@H]1OC(=O)C[C@H](O)CC[C@@](C)(O)[C@@H](OC(C)=O)/C=C/[C@@H]1C
inactive: Potency [1] | Potency [3]
active: Potency [4] 0.0092 µM | Potency [2] 0.0058 µM | Potency (HEK293) 0.0041 µM | Potency (NIH3T3 [5]) 0.0116 µM

C=C1C(=O)CC2OC2(C)CC2OC(=O)C(=C)C2C(O)C1OC(=O)/C(C)=C\C (configuration not stated)
inactive: Potency (SKOV3)
active: Potency [2] 2.26 µM | Potency [3] 2.01 µM | Potency (HEK293) 4.53 µM
